Assay results from the supplement of paper PMC3334620.
In all, about 33,000 sequences were measured (“E-score (-0.5 to 0.5)”: median about -0.054, highest 2% from about 0.39 on). This is one part of a sample in which the highest values are shown more often than they occur.

Biological target: Ylr278c (UniProt Q05854)
Experiment: PBM E-score (8-mer binding enrichment) (E-score (-0.5 to 0.5)); higher = stronger / more preferred TF binding
Conditions: protein concentration: 200 nM; construct: GST-DNA-binding domain
In short: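 Yeast transcription factors, full-length or as DNA-binding domains, were expressed with a GST tag using PURExpress in vitro transcription/translation. At about 100-200 nM they were applied to universal all-10-mer Agilent arrays, double-stranded by primer extension on fresh or once-stripped slides. Fluorescent anti-GST detected bound protein, and masliner normalised the scans. E-scores for ungapped eight-base words, pooled with reverse complements, came from the Universal PBM Analysis Suite.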

UniProt Q05854, sequence (Q05854 whole entry): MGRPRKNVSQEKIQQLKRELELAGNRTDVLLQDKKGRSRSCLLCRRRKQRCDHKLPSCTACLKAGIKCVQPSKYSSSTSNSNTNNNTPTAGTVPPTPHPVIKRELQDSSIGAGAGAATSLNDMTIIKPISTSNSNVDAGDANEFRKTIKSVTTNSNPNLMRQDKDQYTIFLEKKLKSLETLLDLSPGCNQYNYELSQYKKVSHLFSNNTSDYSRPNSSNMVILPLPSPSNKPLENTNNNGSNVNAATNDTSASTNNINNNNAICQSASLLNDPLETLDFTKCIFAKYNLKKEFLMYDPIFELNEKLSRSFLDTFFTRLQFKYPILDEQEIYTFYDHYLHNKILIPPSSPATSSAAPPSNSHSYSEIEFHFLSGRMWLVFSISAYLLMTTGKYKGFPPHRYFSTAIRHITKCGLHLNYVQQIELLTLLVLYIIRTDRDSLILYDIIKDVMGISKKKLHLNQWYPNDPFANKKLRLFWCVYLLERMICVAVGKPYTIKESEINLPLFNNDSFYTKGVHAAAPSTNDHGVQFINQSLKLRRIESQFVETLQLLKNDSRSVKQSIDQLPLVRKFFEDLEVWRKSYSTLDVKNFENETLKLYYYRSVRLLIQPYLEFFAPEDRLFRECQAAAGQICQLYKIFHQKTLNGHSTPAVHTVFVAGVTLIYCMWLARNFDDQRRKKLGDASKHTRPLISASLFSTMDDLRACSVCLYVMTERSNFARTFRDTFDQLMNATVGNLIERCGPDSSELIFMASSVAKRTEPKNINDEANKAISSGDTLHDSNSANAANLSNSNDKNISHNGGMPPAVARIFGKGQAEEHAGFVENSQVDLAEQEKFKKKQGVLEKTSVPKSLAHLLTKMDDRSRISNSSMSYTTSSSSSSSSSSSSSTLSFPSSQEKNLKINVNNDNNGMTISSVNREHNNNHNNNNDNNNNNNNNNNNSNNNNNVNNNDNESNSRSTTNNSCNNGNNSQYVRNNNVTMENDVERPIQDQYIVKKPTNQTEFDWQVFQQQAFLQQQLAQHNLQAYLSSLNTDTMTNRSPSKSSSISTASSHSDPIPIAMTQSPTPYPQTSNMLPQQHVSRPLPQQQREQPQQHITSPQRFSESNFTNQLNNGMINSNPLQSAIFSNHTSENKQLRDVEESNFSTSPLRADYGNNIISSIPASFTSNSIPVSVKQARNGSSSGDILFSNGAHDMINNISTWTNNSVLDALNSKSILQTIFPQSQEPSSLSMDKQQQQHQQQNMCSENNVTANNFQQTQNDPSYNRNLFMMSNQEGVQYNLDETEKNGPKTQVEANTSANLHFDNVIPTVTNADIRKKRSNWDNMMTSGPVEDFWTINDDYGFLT

Row | Sequence | PBM E-score
1 | AGCCTCCG | 0.381
2 | CCGGACCC | 0.391
3 | AAAGAGTG | -0.158
4 | CTATCGTA | -0.18
5 | ACGGAGTG | 0.401
6 | TACGCGGA | 0.309
7 | ACACCTAG | -0.13
8 | AACCGGCG | 0.361
9 | CCTCCAAC | -0.212
10 | ACTCCAGC | -0.122
11 | GATTCTAC | 0.107
12 | AAAAGAGA | -0.223
13 | AATTCCCG | 0.345
14 | AAGCTGCC | -0.234
15 | ATACGGAC | 0.242
16 | ACCCCGGG | 0.404
17 | AGCTCCGC | 0.436
18 | GAGGAGTA | 0.0495
19 | GAGGCTAA | 0.0333
20 | GGGAGAAA | 0.0906
21 | CCACCGGA | 0.455
22 | CAATTCCC | 0.19
23 | ACGGAGGC | 0.302
24 | CGCGGACC | 0.386
25 | ACATTGCA | -0.0533

Row | Sequence | PBM E-score
26 | AAAAGTCC | 0.371
27 | AGCATAGG | -0.11
28 | GCCGAACA | 0.21
29 | GTACTAGA | -0.178
30 | CGCCGTAC | 0.163
31 | CCGGGAAA | 0.354
32 | TGGGAGAA | -0.208
33 | CGCCCAAC | 0.0317
34 | CTCCGTCC | 0.449
35 | CTCAGGAG | -0.171
36 | AATTTCCC | 0.114
37 | AATTCTCC | 0.407
38 | TAGTCATA | -0.145
39 | CAGATAAC | 0.123
40 | CCTGATAC | -0.0837
41 | CAACTAAA | -0.0258
42 | ATTGGACG | -0.00534
43 | ACTCGGTG | 0.0389
44 | GGAAGTAC | 0.253
45 | ATACCGGC | 0.354
46 | AGGAGTTA | 0.232
47 | ACCTCCGT | 0.383
48 | AAGGTGCC | -0.0322
49 | CCGGAGAC | 0.444
50 | GCTAAGAC | -0.0188

Row | Sequence | PBM E-score
51 | ATGCTGTA | -0.185
52 | ATACCGTC | 0.153
53 | CATGCTAG | -0.256
54 | GAAGACAA | -0.0383
55 | ATCGGTCC | 0.325
56 | CAAACTCC | 0.434
57 | ATTAGGGA | -0.0669
58 | CTCGGACC | 0.365
59 | TAGCCATA | -0.329
60 | CACTCCCA | -0.106
61 | CGAGCGGA | 0.381
62 | ATCTCAGG | -0.0988
63 | AGCCGGCG | 0.372
64 | AATCCAGT | 0.108
65 | CTTCCGGA | 0.451
66 | CCTGAAGA | -0.0995
67 | CCCGGGGA | 0.358
68 | GACAGGTA | -0.0451
69 | ATCTCCGA | 0.478
70 | AAGTCCTA | 0.0365
71 | AACAAGCA | 0.0514
72 | CAACACCG | 0.212
73 | AAACTCCG | 0.496
74 | CGGAGACC | 0.406
75 | CCCACCGG | 0.41

Row | Sequence | PBM E-score
76 | CCCCGTGC | 0.295
77 | GTATGGCA | -0.204
78 | ACCGGTAA | 0.297
79 | CCCCGGTC | 0.368
80 | AGGCCTAC | -0.167
81 | CGTCCGTA | 0.189
82 | AAACGGAC | 0.197
83 | GCCGGCAA | 0.391
84 | CACCCCAA | -0.0388
85 | TATGTAAA | 0.0517
86 | CGAGTCCA | -0.144
87 | CGGAGACA | 0.39
88 | GAAAGCAA | 0.145
89 | CAGAATGG | -0.0518
90 | ACACCGGT | 0.324
91 | TGGAGAAA | -0.0369
92 | CGACGGAG | 0.421
93 | ACGCGGAG | 0.421
94 | GGGGAATA | 0.141
95 | AATAGATA | -0.126
96 | ACAATCGA | -0.178
97 | GCACCGGC | 0.264
98 | AACCGAAT | 0.133
99 | ACCCCCGG | 0.334
100 | ACGCCGAC | 0.343

Row | Sequence | PBM E-score
101 | AAGCCGGA | 0.417
102 | ATCCCGTC | 0.231
103 | ACACTAAC | 0.0293
104 | ACCGCGGC | 0.305
105 | CCAGACGA | -0.149
106 | GAGCCTCA | -0.171
107 | GGATGGGA | 0.0151
108 | CTGTCTGC | -0.222
109 | TAGCATAA | -0.111
110 | AGATCCGG | 0.41
111 | AGACCGGA | 0.335
112 | CCCGGATC | 0.403
113 | CCTCGGTA | -0.0307
114 | ATAACCTA | -0.148
115 | CCCGGGCG | 0.291
116 | CATTCCGG | 0.384
117 | AACCTAGG | -0.102
118 | GCTCCGGA | 0.464
119 | CACCGGCC | 0.273
120 | CTGAGGTC | -0.297
121 | AGTGGTGG | -0.158
122 | CTCGATGA | -0.12
123 | CAGCACCC | -0.0668
124 | AGGAGAAG | -0.151
125 | CCGCCCCG | 0.42

Row | Sequence | PBM E-score
126 | CGCCGGCC | 0.367
127 | AGGACCCG | 0.158
128 | CTCCGACC | 0.458
129 | ACTTCAAC | -0.0372
130 | ACCGACAA | 0.199
131 | CCCACGGA | 0.359
132 | TATCCTGA | -0.121
133 | ACGTCGGA | 0.385
134 | CCCCAGAA | 0.00338
135 | AGTCCTAA | -0.163
136 | CCGGATAA | 0.417
137 | TAGGAGCA | -0.184
138 | CGGGGGAA | 0.255
139 | CCCCGCAA | 0.225
140 | GAGCCGGA | 0.407
141 | TAGCCGCA | 0.041
142 | TACCCGGA | 0.395
143 | AATCGGCA | 0.304
144 | ACGTCCGC | 0.299
145 | AGGAGACC | -0.145
146 | AGAACCGG | 0.345
147 | CGGAGATC | 0.479
148 | ATATCGGG | 0.313
149 | CGGAGCAG | 0.417
150 | TCAAAGCA | -0.174

Row | Sequence | PBM E-score
151 | CCGCGCAG | 0.274
152 | ATTCCAGC | -0.104
153 | CCCGGAAC | 0.4
154 | CGCGGATC | 0.272
155 | AGGGATTA | -0.223
156 | GGGAGTAA | 0.0663
157 | GGCGCACA | 0.145
158 | ATCCGACC | 0.234
159 | AGGAGGTC | -0.0814
160 | TCTTATCA | 0.0183
161 | ACATATCA | -0.0989
162 | GGAATTCA | 0.183
163 | GCTCCGAA | 0.464
164 | GGTCCAAA | 0.0394
165 | ACGCCGCT | 0.224
166 | ACTATTGC | 0.0531
167 | CGAGAAAA | -0.0264
168 | GAGTCCGA | 0.392
169 | AGGCATTA | -0.134
170 | ACCTACAA | -0.178
171 | CAACCGGG | 0.215
172 | TGCCGAAA | 0.325
173 | CGATCGGA | 0.44
174 | GACTCCTA | -0.191
